PKM2 act = PKM2 (human) enzyme activation. Potency, µM (doses to about 57.5 µM), inactives show at the top dose activation, hits mostly activators. P14618. 0.34% of 260,000 active. purified PKM2, Kinase-Glo ATP luminescence, activation; response scale: 0% is enzyme alone, no compound. AID 1631; further: on the % scale 0 is the no-effect control and ±100 the full control effect; nearly all actives have a fitted effect of over 55% in size
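ATP formation by purified human PK-M2, quantified via coupled luciferase luminescence after 1 h at room temperature with 0.1 mM ADP and 0.5 mM PEP final.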
Tb PGK inh = blocks T. brucei phosphoglycerate kinase | P07378 | PGK/GAPDH coupled, Kinase-Glo luminescence, 60 min | Potency, µM (doses to about 57.5 µM), inactives show at the top dose activity change, negative = inhibition, usual class: inhibitors | 0.043% of 380,000 active; further: on the % scale 0 is the no-effect control and ±100 the full control effect; nearly all actives have a fitted effect of over 60% in size
Target sequence (P07378 whole entry, looked up): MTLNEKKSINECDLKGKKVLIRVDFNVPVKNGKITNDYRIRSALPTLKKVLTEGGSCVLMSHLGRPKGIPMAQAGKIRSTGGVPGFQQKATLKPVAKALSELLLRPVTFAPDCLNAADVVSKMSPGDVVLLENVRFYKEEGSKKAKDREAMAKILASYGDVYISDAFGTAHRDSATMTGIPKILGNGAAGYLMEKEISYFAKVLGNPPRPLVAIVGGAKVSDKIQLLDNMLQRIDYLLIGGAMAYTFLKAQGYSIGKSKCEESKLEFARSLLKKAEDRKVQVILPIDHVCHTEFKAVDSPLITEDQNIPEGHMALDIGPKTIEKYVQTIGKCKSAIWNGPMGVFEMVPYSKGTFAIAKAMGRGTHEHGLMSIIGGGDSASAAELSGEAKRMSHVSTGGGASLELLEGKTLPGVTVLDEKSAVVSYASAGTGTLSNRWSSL
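Recombinant glycosomal PGK reaction used 1,3-bisphosphoglycerate generated in-well by GAPDH (100nM final) in 100mM TEA pH 7.6, 5mM MgCl2, 0.01% Tween-20. After 60 minutes at room temperature, ATP was read by Kinase-Glo Plus luminescence end-point.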
ELG1 repair inh = inhibitors of ELG1-dependent DNA repair in HEK293T cells; HEK293T ELG1-luciferase reporter, luminescence, 16 h; DNA damage induced by 5-fluorouridine; Potency, µM (titrated, usually from 46.1 µM), for the others: at the top dose activity change, negative = inhibition, usual class: inhibitors; 2.3% of 330,000 active; AID 504467; further: on the % scale 0 is the no-effect control and ±100 the full control effect; nearly all actives have a fitted effect of over 55% in size
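HEK293T cells expressing luciferase-tagged ELG1 (2,000/well) received 5-Fluorouridine plus compound or DMSO for 16 hr at 37 °C. Luciferase was read by ONE-Glo luminescence after 30 min at room temperature.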
Rango complex inh = inhibitors of Rango-importin beta complex formation; Rango CFP/YFP FRET sensor + importin beta, 45 min; Potency, µM (top dose mostly 92.2 µM), for the others: top-dose inhibition of complex formation; 0.031% of 340,000 active; calls by dose curve;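 further: 0% = DMSO wells and 100% = buffer wells lacking importin beta; nearly all actives have a fitted effect of over 15% in size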
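FRET biosensor (snurportin 1 IBB flanked by EYFP and cerulean), 50 nM, with compound 5 min, then 0.125 microM importin beta in PBS, 1 mM DTT, 0.02% Tween-20, 0.1% BSA. CFP/YFP ratio read after 45 min at room temperature; pre-read flags interference.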
Rango dissoc inh = inhibition of RanGTP-driven Rango-importin beta dissociation; 0.071% of 340,000 active; O95149+P62826; Potency, µM (highest dose often 46.1 µM), for inactives: top-dose activity change, negative = inhibition; Biochemical FRET Rango-importin beta, RanGTP-induced dissociation; AID 540253; calls by dose curve; further: % of control where 0% means no effect; nearly all actives have a fitted effect of over 45% in size
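FRET read at 45 min, room temperature: inhibitors block the CFP/YFP signal rise when RanGTP (0.6 uM Ran, 2 mM GTP, 0.2 uM RCC1) frees Rango (0.1 uM) from importin beta (0.25 uM). Pre-read after 5 min compound exposure flags interference.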
Tb PFK block = blocks T. brucei phosphofructokinase; AID 485367; Potency, µM (titrated, usually from 57.5 µM), without a hit: top-dose activity, negative = inhibition, usual class: inhibitors; T. brucei PFK, ADP-Glo luminescence; 0.17% of 330,000 active; O15648;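 further: 0% = uninhibited 1x PFK enzyme wells and -100% = no-enzyme wells; nearly all actives have a fitted effect of over 60% in size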
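Compounds were pin-transferred as a titration series up to 57 uM into substrate buffer (0.5 mM F6P, 0.1 mM ATP, pH 8.0), then 1.25 nM PFK was added and reactions ran 45 min before ADP-Glo detection.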
ELG1 FLuc counter = luciferase inhibition in cell-free luciferin readout for ELG1 hits; Potency, µM (doses to about 46.1 µM), inactives show at the highest dose activity change, negative = inhibition, usual class: inhibitors; shares compounds with ELG1 repair inh; cell-free firefly luciferase luminescence counter-screen, ViewLux; 3% of 350 active; further: on the % scale 0 is the no-effect control and ±100 the full control effect
ELG1-Luc inh = human ELG1 repair inhibition, luciferase-tagged ELG1 confirmation. shares compounds with ELG1 repair inh. HEK293T ELG1-luciferase levels, luminescence; cells co-treated with 5-fluorouridine. Potency, µM (doses to about 46.1 µM), for the others: at the highest dose activity change, negative = inhibition, actives largely listed as inhibitors. 68% of 670 active. AID 624248; further: on the % scale 0 is the no-effect control and ±100 the full control effect; nearly all actives have a fitted effect of over 55% in size
ELG1-Luc MMS = confirmation of human ELG1 repair inhibitors, MMS stimulated | shares compounds with ELG1 repair inh | HEK293T luciferase-tagged ELG1 level, MMS stimulated | Potency, µM (series often up to 46.1 µM), inactives show at the top dose activity change, negative = inhibition, most hits filed as inhibitors | 53% of 670 active; further: on the % scale 0 is the no-effect control and ±100 the full control effect; nearly all actives have a fitted effect of over 60% in size
ELG1 5FU viab = confirmation of ELG1 repair inhibitors: viability with 5FU; shares compounds with ELG1 repair inh; cell viability with 5-FU, ELG1-dependent repair; Potency, µM (highest dose often 46.1 µM), without a hit: top-dose activity change, negative = viability loss, hits mostly cytotoxic; 670 tested, under 10 active; AID 624250;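 further: ELG1-luc HEK293T cells cotreated with 5-fluorouridine at 10 µM final; viability measured 16 h after compound addition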
ELG1 MMS viab = confirmation of ELG1 repair inhibitors: viability with MMS; Cell viability with MMS, ELG1-dependent DNA repair; shares compounds with ELG1 repair inh; 33% of 670 active; Potency, µM (doses to about 46.1 µM), inactives show at the top dose activity change, negative = viability loss, most hits filed as cytotoxic; AID 624251;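 further: ELG1-luc HEK293T cells co-treated with 10 µM MMS; viability read 16 h after compound addition; on the % scale 0 is the no-effect control and ±100 the full control effect; nearly all actives have a fitted effect of over 60% in size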
ELG1 unstim viab = affects unstimulated cell viability, ELG1 hit counter-screen | shares compounds with ELG1 repair inh | cell viability counter-screen, unstimulated, luminescence | Potency, µM (series often up to 45.9 µM), without a hit: at the highest dose activity change, negative = loss of viability, actives largely listed as cytotoxic | 8% of 900 active | AID 624252;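 further: compound exposure lasted 16 hours before reading; on the % scale 0 is the no-effect control and ±100 the full control effect; nearly all actives have a fitted effect of over 55% in size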
FLuc enzyme = firefly luciferase inhibition counter-screen; shares compounds with ELG1 repair inh; purified firefly luciferase, luminescence counter-screen; Potency, µM (doses to about 57.5 µM), for inactives: at the top dose activity, negative = inhibition, usual class: inhibitors; 10% of 350 active; AID 624253; further: on the % scale 0 is the no-effect control and ±100 the full control effect
* marks the source's active call; other numbers are inactive results; i = inactive; ? = inconclusive; · = no result shown; [ ] = remark or other dose. The list is not random: actives were taken first. Their share in the collection is about 2.4%. Unless noted, the call rests on the fitted dose curve; in most records, active means well fitted curve in the direction sought with a large enough effect; inconclusive means small, poorly fitted or top-dose-only effect, or another doubt; inactive means no such curve, though single readings can be large; an effect the other way counts as inactive or inconclusive. Potency means the concentration at half of the fitted maximal effect.

SMILES	PKM2 act	Tb PGK inh	ELG1 repair inh	Rango complex inh	Rango dissoc inh	Tb PFK block	ELG1-Luc inh	ELG1-Luc MMS	ELG1 5FU viab	ELG1 MMS viab	ELG1 unstim viab	others
O=C(NC1=NCCS1)c1cc(-c2ccc(-c3ccccc3)cc2)nc2ccccc12	1%	4%	?	-1%	5%	0%	·	·	·	·	·
Nc1[nH]nc2c1NN(c1ccc(Cl)cc1Cl)N2	-4%	-1%	?	0%	-3%	-1%	·	·	·	·	·
COc1cc2c(cc1OC)-c1cc(N3CCc4ccccc43)nc(=O)n1CC2	0%	-13%	?	?	?	5%	2.8µM*	26%	?	?	?
COc1ccc(-c2cc(=O)oc3c(C)c(OC(=O)c4cccs4)ccc23)cc1	-2%	8%	4.1µM*	0%	-20%	0%	4.4µM*	?	-4%	-2%	-6%
COc1ccccc1/C=C/C(=O)OCC(=O)NC1CCS(=O)(=O)C1 (stereo not drawn)	·	-5%	-12%	-3%	7%	0%	·	·	·	·	·
CC(=O)Nc1ccc(S(=O)(=O)N2CCSc3ccccc32)cc1	·	1%	?	-1%	-2%	2%	·	·	·	·	·
O=C(CCN1C(=O)c2ccccc2C1=O)Nc1ccc(-c2nc3ccccc3o2)cc1	-16%	i	?	0%	0%	0%	·	·	·	·	?	ELG1 FLuc counter=152%;FLuc enzyme=?
CC(C)(C)C(=O)Nc1cccc(-c2nnc(-c3cccc(NC(=O)C(C)(C)C)c3)o2)c1	3%	i	4.6µM*	0%	4%	1%	7.9µM*	?	15%	-1%	?
COCCn1c(=N)c(C(=O)NCCc2ccc(OC)cc2)cc2c(=O)n3cccc(C)c3nc21	-1%	i	?	?	?	-6%	5µM*	?	?	3%	?
COc1ccc(-c2coc3cc(O)cc(O)c3c2=O)cc1	4%	4%	?	-1%	0%	-1%	·	·	·	·	-2%
COc1cc2nc(NCC3CCCO3)n3nc(-c4cccnc4)nc3c2cc1OC (stereo not drawn)	-3%	i	2.3µM*	8%	-1%	-3%	4µM*	18µM*	?	5%	-11%
NC(=O)c1ccc(N2CCN(S(=O)(=O)c3ccccc3)CC2)c([N+](=O)[O-])c1	-1%	0%	1.6µM*	1%	28%	-2%	?	0.71µM*	2%	0.79µM*	-17%
CCOc1ccc(CCNC(=O)c2ccc(-c3nc(CSc4ccccc4)c(C)o3)cc2)cc1	·	0%	·	·	·	·	·	·	·	·	·
O=C(CSc1nc2nc(-c3cccs3)cc(C(F)(F)F)c2c(=O)[nH]1)C(F)(F)F	·	-2%	?	?	-24%	-27%	·	·	·	·	·
COc1cccc(NS(=O)(=O)c2ccc3c(c2)CCN3C(C)=O)c1	·	0%	2.1µM*	2%	1%	-8%	?	6.3µM*	-6%	4.4µM*	?
Cc1ccc(NC(=O)Cn2cnc3ccccc32)cc1C	-4%	1%	4.6µM*	0%	-6%	-3%	4%	?	-8%	?	?
CCCC(=O)Oc1ccc2[nH]c(C(=O)c3cc4ccccc4[nH]3)cc2c1	·	·	·	·	·	·	·	·	·	·	3%
COc1cc(/C=N/NC(=O)c2ccc(CN3c4cccc5cccc(c45)S3(=O)=O)cc2)cc(OC)c1O	0%	i	3.3µM*	-2%	-3%	2%	3.5µM*	22µM*	?	25µM*	?
CC(=O)Nc1ccc(NC(=O)CSc2ccc3nnc(CCNS(=O)(=O)c4ccc(C)cc4)n3n2)cc1	·	-1%	-2%	1%	4%	-4%	·	·	·	·	·
COc1ccc2c(c1OC)C(=O)N1c3ccccc3C(=O)N(c3ccc(F)cc3)C21 (stereo not drawn)	0%	-3%	?	0%	-15%	5%	5µM*	7.9µM*	-2%	?	?	ELG1 FLuc counter=?;FLuc enzyme=-3%
CC(C)C(=O)N1CCC2(CC1)Oc1ccc(Cl)cc1C(=O)C21CC(c2ccc(Cl)cc2)=NO1 (stereo not drawn)	-5%	8%	2.6µM*	1%	-14%	2%	10µM*	-15%	?	-6%	?
CCCCc1ccc(NC(=O)c2ccc(N(C)S(C)(=O)=O)cc2)cc1	-11%	-4%	1.5µM*	-2%	-8%	1%	?	0.44µM*	-10%	0.63µM*	?
CC1C(=O)N2CCCc3cc(S(=O)(=O)NCCc4ccccc4)cc1c32 (stereo not drawn)	·	-1%	-6%	1%	-10%	5%	·	·	·	·	·
CCN(CC)CCNC(=O)c1nn(-c2ccc(Cl)cc2)c2c1CCc1cc(OC)ccc1-2	·	0%	·	7%	-8%	·	·	·	·	·	·
Cc1ccc(N2CCN(c3c(CN4CCCC4)c(=O)oc4ccccc34)CC2)c(C)c1	·	i	·	·	·	·	·	·	·	·	·
CC1CCc2nc3ncn(Cc4ccccc4F)c(=O)c3cc2C1 (stereo not drawn)	·	7%	·	·	·	·	·	·	·	·	·

High-throughput results deposited in PubChem by National Center for Advancing Translational Sciences (NCATS).
